SARS PLP yeast: qHTS of Yeast-based Assay for SARS-CoV PLP; 0.19% of 330,000 active; S. cerevisiae expressing SARS-CoV PLpro, growth rescue; AID 485353, 2010; Potency, µM (doses to about 32.9 µM), for the others: at the top dose activity, positive = growth rescue, usual class: activators; calls by dose curve; also: potency is read from the fitted curve at half-maximal effect; 0% is about no effect; nearly all actives have a fitted effect of over 55% in size
Pf growth 96h: Primary qHTS for delayed death inhibitors of the malarial parasite plastid, 96 hour incubation; P. falciparum luciferase reporter growth, 96 h; Potency, µM (series often up to 28.7 µM), for inactives: top-dose activity change, negative = inhibition, hits mostly inhibitors; 6.9% of 320,000 active; AID 504834, 2011; also: potency is read from the fitted curve at half-maximal effect; % is scaled to controls: 0 for no effect and ±100 for the full control effect
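P. falciparum expressing integrated firefly luciferase grown in erythrocytes (2% hematocrit, 0.05% parasitemia final) with compounds for 96 hours at 37 C, 5% CO2. Growth inhibition read as loss of luminescence after adding luciferase detection reagent.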
Pf growth 48h: Primary qHTS for delayed death inhibitors of the malarial parasite plastid, 48 hour incubation | P. falciparum luciferase growth in erythrocytes, 48 h | Potency, µM (doses to about 28.7 µM), without a hit: top-dose activity change, negative = inhibition, actives largely listed as inhibitors | 5.9% of 310,000 active | AID 504832, 2011; also: potency is read from the fitted curve at half-maximal effect; % is scaled to controls: 0 for no effect and ±100 for the full control effect
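Compounds are pin-transferred into medium, infected erythrocytes (2% hematocrit, 0.1% parasitemia final) are added, and plates sit one parasite generation at 37 C in 5% CO2. Detection reagent is then added and luminescence measured.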
Shiga inhibitor: A qHTS for Small Molecule Inhibitors of Shiga Toxin; Vero cells, Shiga toxin protein synthesis inhibition reporter; inhibition, % at 38.7 µM; 9.2% of 290,000 active; in the data active = inhibition mostly above about 28%, no sharp cut-off; inactive = mostly below about 43%; also: 0% is about no effect
AMA1 RON2 block: qHTS for Inhibitors of AMA1-RON; Towards Development of Antimalarial Drug Lead: Primary Screen; Plasmodium falciparum AMA1 (3D7) - RON2 peptide interaction; AlphaScreen AMA1-biotinylated RON2 peptide binding; Potency, µM (doses to about 58.2 µM), inactives show top-dose activity change, negative = inhibition, actives largely listed as inhibitors; 0.2% of 360,000 active; AID 720542, 2013;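 also: potency is read from the fitted curve at half-maximal effect; 0% = vehicle wells and -100% = peptide control; nearly all actives have a fitted effect of over 45% in size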
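AMA1 (3D7) with his tag at 25 nM final met compounds first, then biotinylated RON2 peptide at 25 nM; detection used donor plus acceptor beads, 10 µg/mL apiece, read by AlphaScreen after 30 min at room temperature.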
CHX counter: Cycloheximide Counterscreen for Small Molecule Inhibitors of Shiga Toxin. max response, %. 12% of 300,000 active. cell reporter, cycloheximide protein synthesis inhibition counterscreen; in the data active = max response mostly above about 13%, no sharp cut-off; inactive = mostly below about 14%; also: read at 38.3 µM for the half of the compounds with a filed dose; 0% is about no effect
The depositor's hits bear a star; ? = inconclusive; nt = no result shown; [ ] = remark or other dose. An excerpt weighted towards active compounds, which were near 19% of everything screened. Unless noted, calls follow the shape of the dose curve; as a rule, active = well fitted curve in the direction sought with a large enough effect; inconclusive = small, poorly fitted or top-dose-only effect, or another doubt; inactive = no such curve, though single readings can be large; an effect the other way counts as inactive or inconclusive.

SMILES	SARS PLP yeast	Pf growth 96h	Pf growth 48h	Shiga inhibitor	AMA1 RON2 block	CHX counter
O=C(N/N=C/c1ccc(F)cc1)c1cc(-c2ccco2)nc2ccccc12	-3.8%	0.0%	14.8%	13.9	17.2%	-1.7
CCCNC(=O)C1(C)CCCN(Cc2c3ccccc3nn2C)C1 (stereo not drawn)	nt	nt	nt	nt	-0.3%	nt
CCOC(=O)c1c(S(=O)(=O)NCC(C)c2ccccc2)c(C)n(C)c1C (stereo not drawn)	-1.6%	?	?	-10.8	12.6%	7.4
O=C(CCOc1ccccc1)Nc1ccnn1C1CCN(Cc2ccc(O)cc2)CC1	-0.5%	23.9%	9.28µM*	-30.3	-1.0%	-1.5
N#C/C(=N\O)c1nc2ccccc2[nH]1	-5.7%	-0.5%	6.8%	19.0	23.7%	-2.3
COc1cccc(-c2ccc(NC(=O)C3CCCN(Cc4cnc(C)s4)C3)cc2)c1 (stereo not drawn)	-1.8%	?	?	-3.5	-1.1%	8.1
O=C(/C=C/c1ccc(Cl)cc1Cl)Nc1cccc(S(=O)(=O)NC2=NCCC2)c1	-2.2%	170.5%	217.7%	43.8	-5.1%	13.9*
CCc1ccc(N/C(SCc2ccccc2C)=C(/C#N)C(=O)NCc2ccco2)cc1	-3.6%	12.7%	13.1µM*	24.2	35.1%	15.1*
O=C(Nc1nc(-c2nc3ccccc3s2)cs1)c1ccco1	-7.3%	84.1%	99.6%	65.7*	-13.3%	30.5*
CC1=C(C(=O)OC2CCCCC2)C(c2ccc(F)cc2)NC(=O)N1 (stereo not drawn)	-3.9%	9.28µM*	4.1%	-3.9	0.0%	-4.5
COc1ccccc1C(=O)Nc1ccc2c(c1)nc(CCNC(=O)c1ccco1)n2C	0.9%	3.3%	?	15.5	4.9%	5.7
Cc1cc(C(=O)N/N=C2\CC(=O)c3ccccc32)c(C)n1-c1ccccc1	-1.6%	?	-48.1%	64.7*	16.7%	34.8*
O=C(NCc1cc([N+](=O)[O-])ccc1O)c1cccnc1Sc1ccc(Cl)cc1	-3.0%	?	-16.6%	42.5*	-15.3%	39.7*
O=C(/C=C/c1cccs1)Nc1nccs1	-3.3%	353.8%	338.7%	110.6*	-0.8%	40.7*
COC(=O)[C@@H](NC(=O)CCc1nnc(-c2ccsc2)o1)C(C)C	-0.5%	-13.3%	13.9%	30.5	-5.0%	49.9*
Cc1ccc(S(=O)(=O)N2CCN(C(=O)CNC(=O)c3ccc(Br)o3)CC2)cc1	4.2%	?	7.4%	nt	5.6%	nt
CCOC(=O)c1c[nH]n(-c2ccc(C)cc2)c1=O	-1.3%	-13.0%	-3.4%[5.75 µM]	48.2*	-1.6%	20.9*
CCOC(=O)c1c(NC(=O)CSc2nc3ccccc3c(=O)n2-c2ccccc2)sc(C(C)=O)c1C	5.9%	2.33µM*	0.208µM*	-6.2	-4.9%	0.6
Cc1cc(C)nc(N/N=C/c2ccc(Cl)cc2)n1	0.1%	-8.9%	-6.1%	32.1	63.4%	12.5*
COc1ccccc1CC(=O)O/N=C(\N)Cc1cccc2ccccc12	-45.2%	?	5.86µM*	-8.1	-9.3%	-3.9
Cc1ccc(-n2c(C)cc(C(=O)CN3CCCCC3)c2C)cc1	-11.3%	?	?	87.4*	5.7%	40.1*
CN(C(=O)c1cccnc1)c1nnc(-c2ccccn2)s1	10.4%	13.3%	71.4%	138.1	-25.0%	50.9*
O=C(Cn1c(COc2ccccc2)nc2ccccc21)Nc1cccc(Cl)c1	-4.6%	-17.0%	6.7%	0.8	-8.0%[2.32 µM]	1.0
COc1ccc(C2=NN(C(=O)CSc3nc4ncc(Cl)cc4[nH]3)C(c3ccco3)C2)cc1 (stereo not drawn)	-1.4%	?	?	-8.6	-1.1%	21.4*
COc1ccc2sc(NC(=O)NC(=O)c3c(Cl)cccc3Cl)nc2c1	-0.3%	8.28µM*	10.4µM*	38.4	-24.8%	18.8*
SMILES	SARS PLP yeast	Pf growth 96h	Pf growth 48h	Shiga inhibitor	AMA1 RON2 block	CHX counter
CC1=NN(c2ccccc2)C(=O)C1N=Nc1ccc(N)cc1 (stereo not drawn)	-5.1%	?	-14.8%	80.3*	?	55.2*
COc1ccc(-c2cc(C(=O)N3CCN(C(c4ccccc4)c4ccccc4)CC3)no2)cc1	-7.6%	11.7µM*	?	14.1	-7.7%	5.9
COc1ccc(C(=O)NCC(c2ccccc2)c2ccccc2)cc1S(=O)(=O)N1CCOCC1	nt	nt	nt	nt	7.4%[11.6 µM]	nt
O=C(Nc1ccccc1-c1ccccc1)c1ccccc1Br	-5.6%	0.0%	0.0%	-8.9	-2.2%	-0.5
Cc1ccc(-c2nc3cccnc3s2)cc1NC(=O)C1c2ccccc2Oc2ccccc21	15.7%	-19.9%	?	29.5	-7.1%	29.9*
O=C(C1=C[C@H](c2coc3ccccc3c2=O)C[C@H](OCc2ccc(CO)cc2)O1)N1CCN(Cc2ccc3c(c2)OCO3)CC1	-3.1%	1.31µM*	1.47µM*	-3.9	0.0%	-1.8
Cc1ccc(-n2c(N)c(C(=O)NCc3cccnc3)sc2=S)cc1	-2.6%	75.4%	30.8%	3.1	-4.8%	22.4
COc1ccc(-c2nc(SC)n(S(=O)(=O)c3ccccc3)n2)cc1	0.7%	nt	82.8%	96.0*	-4.9%	27.9*
CC(=O)Nc1ccc(S(=O)(=O)N2CCC3(CC2)CC(=O)c2ccccc2O3)cc1	-1.2%	?	-28.3%	nt	1.6%	nt
CC(C)c1ccccc1NC(=O)COC(=O)c1cccnc1	1.8%	13.1µM*	-9.5%	2.1	-0.3%	-5.5
CCn1ccnc1CN(C)C(=O)c1cc(COc2ccccc2SC)on1	1.4%	?	-8.0%	95.6*	10.1%	53.4*
CCOC(=O)N1N=C(c2ccc(C)cc2)CC1(O)C(F)(F)F (stereo not drawn)	3.2%	225.7%	116.2%	36.5*	-0.6%	14.6*
CCc1ccc2oc(-c3cc(N)ccc3O)nc2c1	11.7%	?	-14.5%	15.1	82.2%	18.5*
COc1n[nH]c(C(=O)Nc2nc3ccccc3s2)c1[N+](=O)[O-]	-2.5%	30.7%	22.7%	74.7*	113.1%	33.3*
CC(C)(C)N(NC(=O)OCc1ccccc1)C(=O)c1ccccc1Cl	8.1%	-2.1%	-15.0%	12.8	-1.8%	-4.4
Cc1ccnc2ccc(-c3nc4ccccc4o3)cc12	-3.6%	77.2%	139.7%	55.5*	10.0%	21.4*
CCCNC(=O)C1(C)CCCN(Cc2ccc(C(=O)OCC)o2)C1 (stereo not drawn)	nt	nt	nt	nt	5.9%	nt
CCOCCCNC(=O)c1cc2c(s1)-c1ccccc1SC2	-4.5%	5.22µM*	2.62µM*	63.4*	-5.0%	16.1
O=C(NNc1c([N+](=O)[O-])cc(C(F)(F)F)cc1[N+](=O)[O-])c1ccco1	-3.7%	1.9%	-0.9%	-12.6	-12.0%	-7.3
COc1ccc(S(=O)(=O)CC(O)CN2CCCC2=O)cc1 (stereo not drawn)	2.4%	116.7%	-4.0%	3.6	-2.0%	-1.6
CC(C)Cc1nnc(NC(=O)CCS(=O)(=O)c2ccc(Cl)cc2)s1	?	26.3%	-0.3%	11.3	2.5%	6.1
O=C(OCc1ccccc1)N1CCOCCOCCN(C(=O)OCc2ccccc2)CCOCCOCC1	25.4%	?	?	-11.5	0.0%	-7.7
O=C1NC2(Nc3ccccc31)C(=O)Nc1ccccc12 (stereo not drawn)	0.4%	31.4%	?	58.9*	7.4%	23.6*

Screens as filed in PubChem BioAssay.
